Reference: the supplement of paper PMC10849652
Of roughly 8,800 targets only a part is listed; those with a hit were picked by preference. About 0.5% of all pairs of compound and target were hits.

Legend:
Experiment in all cases: log2 fold change, soluble protein after heating vs DMSO (PISA); higher = thermal stabilisation; K562 lysate, 10 uM; active = over 0.2 and 3.5 SD of the protein, either way, in both replicates (recomputed)
erlotinib = compound: C#Cc1cccc(Nc2ncnc3cc(OCCOC)c(OCCOC)cc23)c1 [erlotinib]
Method in brief: (§1)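 Soluble protein was defined as the supernatant remaining after 21,000xg for 90 min, following pooling of heated aliquots and adjustment to 0.5% NP-40 at 4°C. Before that, crude K562 extract at 1 mg/mL protein in PBS pH 7.4 with 1 mM MgCl2 was treated with 10 μM compound for 30 min and heated for 3 min across 48°C-58°C. Quantification used TMTpro 16plex LC-MS/MS with channel sums equalised, and values are log-two fold changes in thermal stability relative to solvent controls from duplicates.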

[1] = compound: C/C(=N\NC(=O)C1=CC(=CC=C1)S(=O)(=O)N2CCOCC2)/C3=C(C=CC(=C3)Cl)O
Method in brief: as §1

[2] = compound: C1=CC(=CC=C1C2=NC3=C(N2)C=C(C=C3)C(=O)N)OC4=CC=C(C=C4)Cl
Method in brief: as §1

[3] = compound: C1=CC2=C(C=CC(=C2)/C=C\3/C(=O)NC(=NCC4=CC=CS4)S3)N=C1
Method in brief: as §1

[4] = compound: C1=CC2=NC=CN=C2C=C1/C=C/3\C(=O)NC(=O)S3
Method in brief: as §1

[5] = compound: C1=CC=C(C=C1)C2=NC(=C(N2)C3=CC=NC=C3)C4=CC(=C(C=C4)Cl)O
Method in brief: as §1

[6] = compound: C1=CC=C2C(=C1)C3=NNC4=CC=CC(=C43)C2=O
Method in brief: as §1

[7] = compound: C1CCN(C1)C(=O)NC2=CC=CC(=C2)NC3=NC=C(C(=N3)NCCC4=CN=CN4)Br
Method in brief: as §1

[8] = compound: C1CN(CCC1(CC2=CC=C(C=C2)Cl)N)C3=NC=NC4=C3C=CN4
Method in brief: as §1

IRAK-1-4 Inhibitor I = compound: C1COCCN1CCN2C3=CC=CC=C3N=C2NC(=O)C4=CC(=CC=C4)[N+](=O)[O-] [IRAK-1-4 Inhibitor I]
Method in brief: as §1

ibrutinib = compound: C=CC(=O)N1CCC[C@@H](n2nc(-c3ccc(Oc4ccccc4)cc3)c3c(N)ncnc32)C1 [ibrutinib]
Method in brief: as §1

[9] = compound: CC(=O)c1cnc2ccc(-c3cc(Cl)c(O)c(Cl)c3)nc2c1N[C@H]1CC[C@H](CN(C)C)CC1
Method in brief: as §1

ralimetinib = compound: CC(C)(C)Cn1c(N)nc2ccc(-c3[nH]c(C(C)(C)C)nc3-c3ccc(F)cc3)nc21 [ralimetinib]
Method in brief: as §1

[10] = compound: CC(C)(O)CC(=O)NCCn1ccc2ncnc(Nc3ccc(Oc4cccc(C(F)(F)F)c4)c(Cl)c3)c21
Method in brief: as §1

[11] = compound: CC(C)C1=C2N=C(C=C(N2N=C1)NCC3=CC=CC=C3)NCCCCCCN
Method in brief: as §1

[12] = compound: CC1=C(C(CC(=O)N1)C2=CC=C(C=C2)C(F)(F)F)C(=O)NC3=C(C=C4C(=C3)C=NN4)F
Method in brief: as §1

[13] = compound: CC1=C(C2=C(C=C1)C(=O)C3=CC=CC=C3N2CCCN)C
Method in brief: as §1

[14] = compound: CC1=C(C=C(C=C1)NC(=O)C2=CC(=CC=C2)C(C)(C)C#N)NC3=CC4=C(C=C3)N=CN(C4=O)C
Method in brief: as §1

[15] = compound: CC1=C(C=C(C=C1)NC(=O)C2=CC(=CC=C2)N(C)C)NC(=O)C3=CC=C(C=C3)O
Method in brief: as §1

[16] = compound: CC1=CC=C(C=C1)SC2=C3C=C(SC3=CN=C2)C(=O)N
Method in brief: as §1

Measured: log2 fold change

WDR20 isoform 7 (UniProt Q8TBZ3)
inactive: erlotinib -0.001 | [1] -0.105 | [2] 0.043 | [3] 0.04 | [4] -0.117 | [5] 0.094 | [6] -0.016 | [7] -0.05 | [8] 0.092 | IRAK-1-4 Inhibitor I 0.026 | ibrutinib 0.003 | [9] -0.001 | ralimetinib 0.088 | [10] -0.023 | [11] -0.019 | [12] 0.087 | [13] 0.044 | [14] 0.058 | [15] -0.003 | [16] 0.014

WDR45 isoform 2 (UniProt Q9Y484)
inactive: erlotinib -0.047 | [1] -0.032 | [2] -0.024 | [3] -0.001 | [4] 0.06 | [5] -0.008 | [6] -0.016 | [7] 0.041 | [8] -0.005 | IRAK-1-4 Inhibitor I -0.012 | ibrutinib 0.018 | [9] 0.014 | ralimetinib 0.13 | [10] 0.111 | [11] -0.008 | [12] 0.014 | [13] 0.028 | [14] -0.04 | [15] -0.014 | [16] -0.036

USP16 (UniProt Q9Y5T5)
inactive: erlotinib -0.002 | [1] -0.01 | [2] -0.01 | [3] -0.002 | [4] 0.011 | [5] 0.036 | [6] -0.016 | [7] -0.028 | [8] -0.005 | IRAK-1-4 Inhibitor I -0.033 | ibrutinib -0.027 | [9] -0.035 | ralimetinib -0.001 | [10] 0.011 | [11] 0.017 | [12] 0 | [13] -0.06 | [14] -0.027 | [15] -0.012 | [16] 0.019

ZNF451 (UniProt Q9Y4E5)
inactive: erlotinib 0.036 | [1] -0.064 | [2] -0.007 | [3] -0.002 | [4] -0.032 | [5] 0.002 | [6] -0.014 | [7] -0.096 | [8] 0.026 | IRAK-1-4 Inhibitor I -0.009 | ibrutinib 0.004 | [9] 0.019 | ralimetinib 0.02 | [10] 0.007 | [11] -0.011 | [12] 0.033 | [13] -0.003 | [14] -0.012 | [15] 0.019 | [16] 0.055

VAMP2 (UniProt P63027)
UniProt P63027, sequence (P63027 whole entry, looked up): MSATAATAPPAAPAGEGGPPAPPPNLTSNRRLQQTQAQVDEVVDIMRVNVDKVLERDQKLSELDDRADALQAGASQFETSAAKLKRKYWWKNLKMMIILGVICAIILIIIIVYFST
inactive: erlotinib -0.083 | [1] 0.055 | [2] -0.024 | [3] -0.063 | [4] 0.063 | [5] -0.082 | [6] -0.037 | [7] 0.081 | [8] -0.009 | IRAK-1-4 Inhibitor I -0.033 | ibrutinib -0.039 | [9] -0.027 | ralimetinib 0.002 | [10] -0.006 | [11] -0.036 | [12] -0.069 | [13] -0.01 | [14] -0.048 | [15] 0.047 | [16] 0.035

USP48 isoform 8 (UniProt Q86UV5)
inactive: erlotinib 0.001 | [1] -0.059 | [2] -0.011 | [3] -0.008 | [4] 0.005 | [5] 0.02 | [6] -0.02 | [7] 0 | [8] 0.018 | IRAK-1-4 Inhibitor I -0.014 | ibrutinib -0.02 | [9] -0.014 | ralimetinib 0.004 | [10] 0 | [11] -0.005 | [12] 0.007 | [13] -0.005 | [14] 0.001 | [15] 0 | [16] -0.01

YTHDF3 (UniProt Q7Z739)
UniProt Q7Z739, sequence (Q7Z739 whole entry, looked up): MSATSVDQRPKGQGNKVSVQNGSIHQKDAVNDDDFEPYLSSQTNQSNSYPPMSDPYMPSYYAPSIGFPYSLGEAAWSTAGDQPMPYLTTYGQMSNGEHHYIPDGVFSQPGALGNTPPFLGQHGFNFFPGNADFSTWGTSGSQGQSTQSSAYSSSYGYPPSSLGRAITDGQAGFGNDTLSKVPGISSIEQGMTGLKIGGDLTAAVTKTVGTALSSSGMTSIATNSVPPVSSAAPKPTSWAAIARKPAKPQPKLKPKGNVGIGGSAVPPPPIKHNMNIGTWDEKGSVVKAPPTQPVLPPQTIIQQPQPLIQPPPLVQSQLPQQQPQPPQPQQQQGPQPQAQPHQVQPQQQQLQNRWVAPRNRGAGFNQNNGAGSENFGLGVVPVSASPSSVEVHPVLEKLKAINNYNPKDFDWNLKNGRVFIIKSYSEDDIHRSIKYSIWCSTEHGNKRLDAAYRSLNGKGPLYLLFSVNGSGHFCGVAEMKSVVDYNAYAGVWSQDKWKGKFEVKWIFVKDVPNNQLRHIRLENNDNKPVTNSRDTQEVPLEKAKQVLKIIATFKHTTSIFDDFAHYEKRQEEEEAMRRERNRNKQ
inactive: erlotinib -0.009 | [1] -0.003 | [2] -0.035 | [3] -0.029 | [4] 0.089 | [5] -0.183 | [6] 0.003 | [7] -0.04 | [8] 0.036 | IRAK-1-4 Inhibitor I 0.12 | ibrutinib -0.026 | [9] 0.066 | ralimetinib -0.014 | [10] -0.033 | [11] 0.008 | [12] 0.017 | [13] 0.074 | [15] 0.009 | [16] 0.096
active: [14] -0.334

VPS28 (UniProt Q9UK41)
UniProt Q9UK41, sequence (Q9UK41 whole entry, looked up): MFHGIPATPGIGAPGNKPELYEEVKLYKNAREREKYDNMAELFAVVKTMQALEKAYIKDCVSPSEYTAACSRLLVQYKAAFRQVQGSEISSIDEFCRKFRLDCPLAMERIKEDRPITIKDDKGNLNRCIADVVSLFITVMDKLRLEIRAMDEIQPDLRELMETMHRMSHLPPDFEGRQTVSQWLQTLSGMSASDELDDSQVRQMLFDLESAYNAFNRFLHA
inactive: erlotinib 0.707 | [1] -0.039 | [2] 0.004 | [3] -0.005 | [4] 0.041 | [5] 0.028 | [6] -0.036 | [7] -0.006 | [8] -0.018 | IRAK-1-4 Inhibitor I -0.036 | ibrutinib 0.109 | [9] -0.02 | ralimetinib 0.009 | [10] 0.046 | [11] -0.004 | [12] -0.005 | [13] 0.019 | [14] -0.092 | [15] 0.028 | [16] 0.019

ZMYM2 (UniProt Q9UBW7)
UniProt Q9UBW7, sequence (Q9UBW7 whole entry, looked up): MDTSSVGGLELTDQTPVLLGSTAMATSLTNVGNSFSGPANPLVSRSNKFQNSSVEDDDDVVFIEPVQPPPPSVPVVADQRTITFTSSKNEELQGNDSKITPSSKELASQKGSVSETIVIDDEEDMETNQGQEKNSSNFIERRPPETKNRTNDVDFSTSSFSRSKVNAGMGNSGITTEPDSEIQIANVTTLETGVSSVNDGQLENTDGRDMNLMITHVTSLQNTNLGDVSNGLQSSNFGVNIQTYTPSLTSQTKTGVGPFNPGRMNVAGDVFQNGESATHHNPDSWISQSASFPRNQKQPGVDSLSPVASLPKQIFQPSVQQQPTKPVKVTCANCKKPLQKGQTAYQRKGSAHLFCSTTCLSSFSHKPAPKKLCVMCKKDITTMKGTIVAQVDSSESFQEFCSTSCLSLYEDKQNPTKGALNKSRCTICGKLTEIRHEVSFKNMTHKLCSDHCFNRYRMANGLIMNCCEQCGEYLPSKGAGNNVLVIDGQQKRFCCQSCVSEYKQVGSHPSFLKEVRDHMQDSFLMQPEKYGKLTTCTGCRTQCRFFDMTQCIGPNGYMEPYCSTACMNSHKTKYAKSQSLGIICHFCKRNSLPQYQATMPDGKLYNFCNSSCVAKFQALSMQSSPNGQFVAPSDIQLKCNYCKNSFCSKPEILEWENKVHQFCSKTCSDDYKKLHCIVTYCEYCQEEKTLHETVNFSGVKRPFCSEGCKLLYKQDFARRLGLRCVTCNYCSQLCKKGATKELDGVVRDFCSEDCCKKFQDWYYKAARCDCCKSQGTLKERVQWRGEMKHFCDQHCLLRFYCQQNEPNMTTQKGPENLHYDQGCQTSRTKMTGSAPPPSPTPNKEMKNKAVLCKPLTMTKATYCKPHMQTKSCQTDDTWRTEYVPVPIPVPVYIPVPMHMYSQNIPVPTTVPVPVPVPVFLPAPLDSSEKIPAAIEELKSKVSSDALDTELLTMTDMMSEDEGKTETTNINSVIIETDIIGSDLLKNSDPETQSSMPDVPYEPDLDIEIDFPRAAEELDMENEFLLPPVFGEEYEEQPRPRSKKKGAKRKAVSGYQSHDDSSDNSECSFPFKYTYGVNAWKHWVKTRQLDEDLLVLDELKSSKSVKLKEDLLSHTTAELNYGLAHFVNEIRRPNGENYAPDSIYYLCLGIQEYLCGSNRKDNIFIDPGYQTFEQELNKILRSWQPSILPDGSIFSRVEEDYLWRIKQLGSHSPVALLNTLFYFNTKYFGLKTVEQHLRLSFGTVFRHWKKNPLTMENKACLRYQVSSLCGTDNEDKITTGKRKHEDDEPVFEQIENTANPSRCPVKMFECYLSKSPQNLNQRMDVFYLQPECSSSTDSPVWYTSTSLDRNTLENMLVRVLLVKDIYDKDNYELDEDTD
inactive: erlotinib 0.036 | [1] -0.049 | [2] 0.038 | [3] 0.073 | [4] -0.022 | [5] 0.053 | [6] -0.05 | [7] -0.209 | [8] 0.116 | IRAK-1-4 Inhibitor I 0.07 | ibrutinib -0.029 | [9] -0.059 | ralimetinib -0.037 | [10] -0.106 | [11] -0.039 | [12] -0.008 | [13] -0.018 | [14] 0.004 | [15] 0.04 | [16] -0.068

WDR6 (UniProt Q9NNW5)
inactive: erlotinib 0.001 | [1] 0.01 | [2] 0.002 | [3] 0.026 | [4] -0.01 | [5] 0 | [6] -0.014 | [7] -0.02 | [8] 0.021 | IRAK-1-4 Inhibitor I -0.011 | ibrutinib 0.008 | [9] 0.008 | ralimetinib 0.018 | [10] -0.017 | [11] -0.032 | [12] -0.012 | [13] -0.019 | [14] 0.011 | [15] 0.022 | [16] 0.017

VPS4A (UniProt Q9UN37)
UniProt Q9UN37, sequence (Q9UN37 whole entry, looked up): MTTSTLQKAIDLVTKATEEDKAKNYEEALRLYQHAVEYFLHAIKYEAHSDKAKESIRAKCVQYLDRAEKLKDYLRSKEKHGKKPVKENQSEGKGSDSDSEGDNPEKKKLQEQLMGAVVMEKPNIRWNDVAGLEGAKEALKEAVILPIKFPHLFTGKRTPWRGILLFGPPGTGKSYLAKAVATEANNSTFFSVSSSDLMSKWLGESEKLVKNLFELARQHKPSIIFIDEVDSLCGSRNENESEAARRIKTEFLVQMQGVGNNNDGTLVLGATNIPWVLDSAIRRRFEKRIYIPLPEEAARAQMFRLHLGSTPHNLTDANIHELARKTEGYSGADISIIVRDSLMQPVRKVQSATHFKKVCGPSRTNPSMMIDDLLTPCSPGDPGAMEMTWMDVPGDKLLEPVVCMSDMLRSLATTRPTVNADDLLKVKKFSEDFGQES
inactive: erlotinib 0.051 | [1] 0.005 | [2] -0.076 | [3] 0.043 | [4] -0.014 | [5] -0.017 | [6] -0.15 | [7] 0.029 | [8] -0.037 | IRAK-1-4 Inhibitor I -0.037 | ibrutinib 0.001 | [9] 0 | ralimetinib 0.013 | [10] 0.035 | [11] 0 | [12] -0.035 | [13] -0.046 | [14] -0.039 | [15] 0.045 | [16] 0.025

YLPM1 (UniProt P49750)
UniProt P49750, sequence (P49750 whole entry, looked up): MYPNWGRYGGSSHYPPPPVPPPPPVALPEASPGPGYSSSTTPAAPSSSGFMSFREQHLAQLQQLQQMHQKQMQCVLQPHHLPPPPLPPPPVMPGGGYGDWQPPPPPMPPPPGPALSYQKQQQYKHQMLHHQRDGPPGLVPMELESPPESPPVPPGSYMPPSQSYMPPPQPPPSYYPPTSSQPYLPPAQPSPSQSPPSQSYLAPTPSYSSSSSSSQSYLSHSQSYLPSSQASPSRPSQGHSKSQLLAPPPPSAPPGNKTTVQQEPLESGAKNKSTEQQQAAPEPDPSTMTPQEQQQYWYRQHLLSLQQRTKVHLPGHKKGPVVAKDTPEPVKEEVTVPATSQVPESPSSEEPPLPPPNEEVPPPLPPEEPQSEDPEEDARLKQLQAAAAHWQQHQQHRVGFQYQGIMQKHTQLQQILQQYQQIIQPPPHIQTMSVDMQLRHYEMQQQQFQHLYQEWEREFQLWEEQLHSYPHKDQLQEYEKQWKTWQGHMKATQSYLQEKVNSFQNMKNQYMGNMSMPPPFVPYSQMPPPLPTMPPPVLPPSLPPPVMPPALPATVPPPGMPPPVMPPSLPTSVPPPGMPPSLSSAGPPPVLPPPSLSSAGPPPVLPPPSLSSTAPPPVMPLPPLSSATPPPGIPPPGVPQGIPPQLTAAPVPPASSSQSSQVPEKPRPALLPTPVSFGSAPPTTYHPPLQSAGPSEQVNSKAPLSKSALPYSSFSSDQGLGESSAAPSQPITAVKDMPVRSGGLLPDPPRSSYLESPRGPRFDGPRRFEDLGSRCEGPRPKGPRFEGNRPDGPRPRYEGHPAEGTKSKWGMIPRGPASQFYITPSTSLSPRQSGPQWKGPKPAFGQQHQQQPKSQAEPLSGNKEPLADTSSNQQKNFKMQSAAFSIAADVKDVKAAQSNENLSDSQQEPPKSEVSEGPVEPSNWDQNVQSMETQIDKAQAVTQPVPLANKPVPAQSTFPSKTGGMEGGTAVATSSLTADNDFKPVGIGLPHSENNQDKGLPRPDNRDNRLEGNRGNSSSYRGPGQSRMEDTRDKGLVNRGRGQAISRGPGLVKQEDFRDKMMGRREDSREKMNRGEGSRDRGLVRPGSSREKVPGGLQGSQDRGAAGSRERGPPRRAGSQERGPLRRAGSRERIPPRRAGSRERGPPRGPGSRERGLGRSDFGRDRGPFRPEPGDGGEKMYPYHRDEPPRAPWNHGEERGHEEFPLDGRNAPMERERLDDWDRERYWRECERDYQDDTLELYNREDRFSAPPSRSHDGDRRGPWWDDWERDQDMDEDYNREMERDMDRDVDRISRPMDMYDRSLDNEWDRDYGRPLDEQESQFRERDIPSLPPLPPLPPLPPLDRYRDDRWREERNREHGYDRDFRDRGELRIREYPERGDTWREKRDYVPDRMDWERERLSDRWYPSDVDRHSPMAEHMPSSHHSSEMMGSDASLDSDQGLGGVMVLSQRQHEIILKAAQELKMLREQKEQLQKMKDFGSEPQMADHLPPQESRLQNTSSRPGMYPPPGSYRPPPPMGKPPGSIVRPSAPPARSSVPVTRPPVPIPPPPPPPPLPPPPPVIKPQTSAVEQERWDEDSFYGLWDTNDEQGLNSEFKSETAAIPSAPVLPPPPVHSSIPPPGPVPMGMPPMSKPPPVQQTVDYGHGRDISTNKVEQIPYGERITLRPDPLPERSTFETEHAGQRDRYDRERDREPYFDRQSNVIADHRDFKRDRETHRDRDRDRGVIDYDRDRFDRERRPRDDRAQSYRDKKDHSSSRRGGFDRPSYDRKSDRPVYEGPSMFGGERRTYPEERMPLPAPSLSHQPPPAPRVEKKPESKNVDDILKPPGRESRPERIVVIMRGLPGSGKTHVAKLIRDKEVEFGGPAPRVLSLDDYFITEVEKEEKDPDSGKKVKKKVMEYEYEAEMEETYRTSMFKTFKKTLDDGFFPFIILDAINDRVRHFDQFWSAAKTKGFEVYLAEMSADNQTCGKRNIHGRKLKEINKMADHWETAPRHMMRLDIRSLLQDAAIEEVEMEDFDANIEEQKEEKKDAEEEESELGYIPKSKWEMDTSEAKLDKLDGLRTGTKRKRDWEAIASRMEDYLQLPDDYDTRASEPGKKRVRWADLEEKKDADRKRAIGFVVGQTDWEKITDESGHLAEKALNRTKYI
active: [12] 0.301
inactive: erlotinib 0.026 | [1] -0.04 | [2] 0.035 | [3] -0.043 | [4] -0.018 | [5] -0.004 | [6] 0.022 | [7] 0.044 | [8] 0.019 | IRAK-1-4 Inhibitor I 0.027 | ibrutinib 0.028 | [9] -0.044 | ralimetinib -0.002 | [10] 0.022 | [11] -0.006 | [13] -0.031 | [14] -0.017 | [15] 0 | [16] -0.046

ZMAT2 (UniProt Q96NC0)
inactive: erlotinib 0.025 | [1] -0.037 | [2] 0.025 | [3] -0.023 | [4] -0.026 | [5] 0.023 | [6] 0.055 | [7] -0.007 | [8] -0.048 | IRAK-1-4 Inhibitor I 0.066 | ibrutinib 0.009 | [9] -0.016 | ralimetinib -0.011 | [10] 0.013 | [11] 0.035 | [12] -0.004 | [13] -0.021 | [14] 0.032 | [15] -0.028 | [16] -0.022

WEE1 (UniProt P30291)
inactive: erlotinib 0.079 | [1] -0.014 | [2] -0.091 | [3] -0.051 | [4] 0.019 | [5] 0.01 | [6] -0.006 | [7] -0.07 | [8] 0.021 | IRAK-1-4 Inhibitor I 0.056 | ibrutinib -0.028 | [9] 0.139 | ralimetinib -0.017 | [10] -0.062 | [11] -0.031 | [12] -0.032 | [13] -0.012 | [14] 0.023 | [15] -0.105 | [16] -0.038

USP48 (UniProt Q86UV5)
inactive: erlotinib 0.022 | [1] 0.001 | [2] -0.015 | [3] -0.051 | [4] 0.006 | [5] 0.001 | [6] 0.049 | [7] -0.033 | [8] 0.013 | IRAK-1-4 Inhibitor I -0.026 | ibrutinib -0.028 | [9] -0.224 | ralimetinib -0.038 | [10] 0.031 | [11] -0.009 | [12] 0.018 | [13] 0 | [14] -0.039 | [15] 0.041 | [16] -0.227
